Structures are written as SMILES. “And” between values parts separate entries of the source, which are not always exact repeats. Identical values can stand only once. Unmarked numbers belong to inactive results. The source made the active and inactive calls. Unless noted, calls follow the shape of the dose curve; as a rule, active = well fitted curve in the direction sought with a large enough effect in the repeat runs; inconclusive = weak or mixed curves; inactive = no such curve, though single readings can be large; an effect the other way counts as inactive or inconclusive.

The nature of assay [1]: qHTS assay to identify small molecule antagonists of the thyroid receptor (TR) signaling pathway (AID 743065). Also: nearly all actives have a fitted effect of over 55% in size. Also: potency is read from the fitted curve at half-maximal effect. Put shortly: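 GH3.TRE-Luc rat pituitary cells (two TREs driving luciferase) were dosed with compound, then stimulated with 1 nM T3 (final) for 23.5 h at 37 C. ONE-Glo luminescence was the read-out, with CellTiter-Fluor fluorescence as the cytotoxicity counter-screen.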
A general note: In qHTS, concentration-response curves come from the screen itself.

Assay [2] concerns thyroid hormone receptor (rat, GH3 cells). Nature of the assay: qHTS assay to identify small molecule agonists of the thyroid receptor (TR) signaling pathway (AID 743066; calls by dose curve).
The nature of assay [3]: qHTS assay to identify small molecule antagonists of the estrogen receptor alpha (ER-alpha) signaling pathway - cell viability counter screen (AID 743074; calls by dose curve; also: nearly all actives have a fitted effect of over 45% in size).
Assay [4] can be described thus: qHTS assay to identify small molecule antagonists of the estrogen receptor alpha (ER-alpha) signaling pathway using the BG1 cell line - cell viability counter screen (AID 743081).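 Also: compound given together with 17beta-estradiol as the ER stimulus; series mostly up to about 70 µM; nearly all actives have a fitted effect of over 45% in size.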
The next assay has as its target Aromatase (Homo sapiens) (UniProt P11511). Nature of the assay: qHTS assay to identify aromatase inhibitors (AID 743083). Also: series mostly up to about 70 µM; nearly all actives have a fitted effect of over 55% in size.
Assay [5] is described as follows: qHTS assay to identify aromatase inhibitors - cell viability counter screen (AID 743084).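 Also: cells stimulated with testosterone during compound exposure; nearly all actives have a fitted effect of over 55% in size.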
The target of assay [6] is Aryl hydrocarbon receptor (Homo sapiens) (UniProt P35869). The assay can be described thus: qHTS assay to identify small molecule that activate the aryl hydrocarbon receptor (AhR) signaling pathway (AID 743085). Also: nearly all actives have a fitted effect of over 15% in size. Also: potency is read from the fitted curve at half-maximal effect.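 As to activation: HG2L7.5c1 human HepG2 liver cells with stably integrated DRE-driven firefly reporter; series mostly up to about 70 µM.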 Put shortly: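 Reporter assay in engineered HepG2 line HG2L7.5c1, whose plasmid carries twenty dioxin responsive elements upstream of firefly luciferase. Treatment lasted 24 h at 37C; ONE-Glo luminescence gauged induction.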
Sequence of Aryl hydrocarbon receptor (Homo sapiens) (P35869 whole entry, looked up): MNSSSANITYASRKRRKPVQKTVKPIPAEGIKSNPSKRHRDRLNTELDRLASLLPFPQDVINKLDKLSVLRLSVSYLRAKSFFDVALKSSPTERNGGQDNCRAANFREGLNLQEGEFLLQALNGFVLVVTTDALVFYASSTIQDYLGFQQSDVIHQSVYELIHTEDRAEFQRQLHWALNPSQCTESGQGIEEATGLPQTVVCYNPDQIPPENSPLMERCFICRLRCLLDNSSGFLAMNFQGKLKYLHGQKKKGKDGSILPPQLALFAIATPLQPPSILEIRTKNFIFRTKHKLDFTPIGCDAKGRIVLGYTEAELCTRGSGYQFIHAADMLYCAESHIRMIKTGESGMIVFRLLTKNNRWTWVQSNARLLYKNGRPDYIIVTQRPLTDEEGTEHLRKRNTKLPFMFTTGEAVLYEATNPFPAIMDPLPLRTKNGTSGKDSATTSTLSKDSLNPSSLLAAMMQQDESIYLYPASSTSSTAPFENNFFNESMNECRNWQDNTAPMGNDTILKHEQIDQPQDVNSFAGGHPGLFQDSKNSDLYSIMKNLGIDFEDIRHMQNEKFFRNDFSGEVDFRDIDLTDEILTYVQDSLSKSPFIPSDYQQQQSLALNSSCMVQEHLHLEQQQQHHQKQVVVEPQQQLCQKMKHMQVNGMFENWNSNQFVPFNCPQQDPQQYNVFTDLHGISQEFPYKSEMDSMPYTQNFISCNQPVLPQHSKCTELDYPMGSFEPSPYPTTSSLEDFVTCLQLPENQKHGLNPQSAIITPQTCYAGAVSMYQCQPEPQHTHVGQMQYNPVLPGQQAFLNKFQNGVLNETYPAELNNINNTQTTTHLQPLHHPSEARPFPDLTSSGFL

The nature of assay [7]: qHTS assay to identify small molecule that activate the aryl hydrocarbon receptor (AhR) signaling pathway - cell viability counter screen (AID 743086).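 Also: HepG2 liver cells carrying the AhR DRE luciferase reporter; series mostly up to about 70 µM; nearly all actives have a fitted effect of over 45% in size.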 Put shortly:
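HepG2-AhR-luc (HG2L7.5c1) cells, 4000/well, treated 24 h at 37 C with compound; viability measured as CellTiter-Fluor fluorescence after 30 min in the same wells as the luciferase read.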

Assay [8] in a line: qHTS assay to identify small molecule antagonists of the peroxisome proliferator-activated receptor gamma (PPARg) signaling pathway - cell viability counter screen (AID 743194). Also: nearly all actives have a fitted effect of over 55% in size. Also: potency is read from the fitted curve at half-maximal effect. Put shortly:
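Cytotoxicity counter screen in PPARg-bla HEK293H cells, same wells as reporter assay. Compounds plus 50 nM rosiglitazone (final) for 17 h at 37 C, then viability read by CellTiter-Glo luminescence.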

Assay [9] can be described thus: qHTS assay for small molecule agonists of the antioxidant response element (ARE) signaling pathway - cell viability counter screen (AID 743203; calls by dose curve; also: nearly all actives have a fitted effect of over 55% in size). Put shortly:
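Cytotoxicity was tested in parallel with the ARE reporter screen. ARE-bla HepG2 cells were exposed to compounds for 16 hrs, and viability was taken from CellTiter-Glo luminescence.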

Assay [10] in a line: qHTS assay for small molecule activators of the heat shock response signaling pathway - cell viability counter screen (AID 743209). Also: nearly all actives have a fitted effect of over 50% in size. Also: potency is read from the fitted curve at half-maximal effect. The essentials:
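Cytotoxicity counter screen run in parallel with the HSE beta-lactamase reporter, using the same wells. HeLa HSE-bla cells received compound for 5 h at 37 C; ATP-based CellTiter-Glo luminescence was measured after 30 min at room temperature.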

The nature of assay [11]: qHTS assay for small molecule agonists of the antioxidant response element (ARE) signaling pathway (AID 743202; active = well fitted activation curve with a large enough effect in the signal ratio in the repeat runs, not every such curve was filed as active; inconclusive = weak or mixed curves, or effect the other way; inactive = no such curve, though single readings can be large or run the other way; the % refers to the signal ratio; also: potency is read from the fitted curve at half-maximal effect). The essentials: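 HepG2 ARE-bla cells; 16 h treatment at 37 C; FRET-based beta-lactamase fluorescence read after 2 h substrate incubation at room temperature.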
For assay [12], the target named is Estrogen receptor (Homo sapiens) (UniProt P03372). The assay can be described thus: qHTS assay to identify small molecule antagonists of the estrogen receptor alpha (ER-alpha) signaling pathway (AID 743069; active = well fitted curve in the direction sought with a large enough effect in the signal ratio in the repeat runs, not every such curve was filed as active; inconclusive = weak or mixed curves, or effect the other way; inactive = no such curve, though single readings can be large or run the other way; the % refers to the signal ratio). The essentials:
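In this cell-based reporter format, GripTite HEK293 cells harbouring ER-alpha-UAS-bla were grown overnight with 2% charcoal-stripped FBS, dosed with DMSO-dissolved compounds, then challenged with 17beta-estradiol. After 18 hr at 37C, beta-lactamase activity was detected by FRET fluorescence.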

For assay [13] the target is unchanged. The assay can be described thus: qHTS assay to identify small molecule agonists of the estrogen receptor alpha (ER-alpha) signaling pathway (AID 743075; calls by dose curve; also: potency is read from the fitted curve at half-maximal effect).
For assay [14] the target is unchanged. Nature of the assay: qHTS assay to identify small molecule agonists of the estrogen receptor alpha (ER-alpha) signaling pathway using the BG1 cell line (AID 743079). Also: nearly all actives have a fitted effect of over 20% in size. Also: potency is read from the fitted curve at half-maximal effect.
A short description of assay [15]: qHTS assay to identify small molecule antagonists of the estrogen receptor alpha (ER-alpha) signaling pathway using the BG1 cell line (AID 743080; calls by dose curve;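 also: BG1 cells stimulated with 17beta-estradiol alongside compound; nearly all actives have a fitted effect of over 25% in size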; also: potency is read from the fitted curve at half-maximal effect). Put shortly:
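Quantitative HTS on the Tox21 10K library: BG1 cells with endogenous ER-alpha and ERE-luciferase reporter, 17beta-estradiol stimulation, 21.5 h compound exposure, luminescence endpoint with parallel fluorescence cytotoxicity counter-read.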

Assay [16] deals with Peroxisome proliferator-activated receptor gamma (Homo sapiens) (UniProt P37231). Nature of the assay: qHTS assay to identify small molecule agonists of the peroxisome proliferator-activated receptor gamma (PPARg) signaling pathway (AID 743094; active = well fitted activation curve with a large enough effect in the signal ratio in the repeat runs, not every such curve was filed as active; inconclusive = weak or mixed curves, or effect the other way; inactive = no such curve, though single readings can be large or run the other way; the % refers to the signal ratio). Put shortly:
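Cells from the PPARg UAS-bla HEK293H line are plated and incubated 5 h at 37C. Compounds in DMSO are pinned in and left 17 h at 37C. LiveBLAzer B/G substrate is then added for 1 h at room temperature before fluorescence is measured.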

A short description of assay [17]: qHTS assay for small molecule activators of the heat shock response signaling pathway (AID 743210; active = well fitted activation curve with a large enough effect in the signal ratio in the repeat runs, with a control signal flat, not every such curve was filed as active; inconclusive = weak or mixed curves; the % refers to the signal ratio;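 also: HeLa cells with beta-lactamase reporter driven by heat shock elements; series mostly up to about 63 µM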). Put shortly:
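Following overnight attachment, HSE-bla HeLa cells received test compounds for 5 h at 37 C; beta-lactamase activity was then detected via FRET substrate fluorescence.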

The target of assay [18] is Peroxisome proliferator-activated receptor gamma (Homo sapiens) (UniProt P37231). Nature of the assay: qHTS assay to identify small molecule antagonists of the peroxisome proliferator-activated receptor gamma (PPARg) signaling pathway (AID 743191; calls by dose curve; also: series mostly up to about 63 µM; nearly all actives have a fitted effect of over 30% in size). Put shortly: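 GeneBLAzer PPARg UAS-bla HEK293H cells, 5 h post-plating, exposed to compounds 17 h at 37C. LiveBLAzer B/G FRET substrate added for 1 h at room temperature; beta-lactamase reporter read by fluorescence intensity.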
Sequence of Peroxisome proliferator-activated receptor gamma (Homo sapiens) (P37231 whole entry, looked up): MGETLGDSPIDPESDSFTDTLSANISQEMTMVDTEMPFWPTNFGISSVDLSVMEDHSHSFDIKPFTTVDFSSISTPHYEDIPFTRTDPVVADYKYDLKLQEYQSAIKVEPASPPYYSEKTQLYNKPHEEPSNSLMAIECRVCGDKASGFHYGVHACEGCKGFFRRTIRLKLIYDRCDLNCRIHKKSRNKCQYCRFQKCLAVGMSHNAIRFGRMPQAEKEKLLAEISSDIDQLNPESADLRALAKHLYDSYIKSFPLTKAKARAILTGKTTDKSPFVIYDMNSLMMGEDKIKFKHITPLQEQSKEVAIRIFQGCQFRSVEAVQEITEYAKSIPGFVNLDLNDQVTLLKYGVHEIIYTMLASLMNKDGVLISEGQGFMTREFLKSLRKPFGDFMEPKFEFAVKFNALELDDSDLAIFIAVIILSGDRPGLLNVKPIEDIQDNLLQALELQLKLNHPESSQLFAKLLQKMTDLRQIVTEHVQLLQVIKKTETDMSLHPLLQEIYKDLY

Sequence of Aromatase (Homo sapiens) (P11511 whole entry, looked up): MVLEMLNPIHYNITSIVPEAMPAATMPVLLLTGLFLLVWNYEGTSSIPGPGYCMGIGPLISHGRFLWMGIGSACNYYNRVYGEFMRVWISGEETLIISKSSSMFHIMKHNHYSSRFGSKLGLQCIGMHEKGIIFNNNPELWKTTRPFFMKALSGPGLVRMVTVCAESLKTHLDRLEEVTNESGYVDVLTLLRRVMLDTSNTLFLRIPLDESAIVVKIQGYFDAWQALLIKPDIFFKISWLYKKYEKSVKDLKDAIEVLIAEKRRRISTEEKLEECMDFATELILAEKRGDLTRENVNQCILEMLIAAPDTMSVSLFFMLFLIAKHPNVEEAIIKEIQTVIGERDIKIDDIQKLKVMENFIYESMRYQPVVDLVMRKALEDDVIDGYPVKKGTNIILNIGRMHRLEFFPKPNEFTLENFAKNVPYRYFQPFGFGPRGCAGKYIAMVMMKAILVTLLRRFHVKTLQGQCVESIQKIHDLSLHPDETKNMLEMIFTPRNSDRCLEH
Sequence of Estrogen receptor (Homo sapiens) (P03372 whole entry, looked up): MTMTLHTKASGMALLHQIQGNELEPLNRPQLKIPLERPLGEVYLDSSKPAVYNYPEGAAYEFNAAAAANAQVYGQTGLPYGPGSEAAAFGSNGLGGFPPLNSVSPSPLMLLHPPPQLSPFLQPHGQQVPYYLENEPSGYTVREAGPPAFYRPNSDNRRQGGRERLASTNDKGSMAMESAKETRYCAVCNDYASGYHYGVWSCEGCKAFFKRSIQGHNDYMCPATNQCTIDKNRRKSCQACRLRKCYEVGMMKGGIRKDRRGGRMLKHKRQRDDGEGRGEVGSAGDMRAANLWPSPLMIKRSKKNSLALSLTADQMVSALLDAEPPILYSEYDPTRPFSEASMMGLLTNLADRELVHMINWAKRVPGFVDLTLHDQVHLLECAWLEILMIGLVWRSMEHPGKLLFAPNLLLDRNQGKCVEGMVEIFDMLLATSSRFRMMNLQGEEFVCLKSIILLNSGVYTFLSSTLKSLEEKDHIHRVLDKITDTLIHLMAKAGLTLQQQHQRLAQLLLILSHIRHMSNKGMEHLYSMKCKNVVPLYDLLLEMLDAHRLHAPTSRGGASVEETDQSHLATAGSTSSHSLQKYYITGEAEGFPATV

Regarding `O=C1OC2(c3ccc(O)cc3Oc3cc(O)ccc32)c2ccc(N=C=S)cc21`, the Potency result (in assay [1]; in assay [3]; in [4]; in the assay with Aromatase (Homo sapiens); in assay [5]; in assay [6]) was “inactive” throughout. For the same compound, the Potency result in assay [7], in assay [8], in assay [9] and in assay [10] was “inactive” each time. Moreover, in assay [2], the outcome was inactive.
As for `S=C([S-])NCCNC(=S)[S-].S=C([S-])NCCNC(=S)[S-].[Mn+2].[Zn+2]`, the result in assay [2] was inactive. The Potency entry (with Aromatase (Homo sapiens); in assay [5]; in assay [6]; in [7]; in [10]) was “inactive” each time. Also, the Potency in [11] is 4.73 µM (active).
Turning to `Fc1ccc(C(c2ccc(F)cc2)N2CCNCC2)cc1`, the Potency in assay [8] was 26.6 µM (active); in assay [10] it was 15 µM (active).
For `COc1ccc2c(c1)c(CC(=O)OC/C=C(\C)CC/C=C(\C)CCC=C(C)C)c(C)n2C(=O)c1ccc(Cl)cc1`, the Potency entry in [8] and in assay [9] was “inactive” each time.
In the case of `CC1=CCC(=C(C)C)CC1`, the Potency result (in assay [12]; in [3]; in assay [13]; in assay [15]; in assay [4]; with Aromatase (Homo sapiens)) was “inactive” throughout. The Potency result in assay [5], in assay [6], in [7], in assay [16], in assay [8] and in assay [9] was “inactive” in each case. For the same compound, the Potency entry in assay [10] and in [17] was “inactive” each time. The Potency in assay [14] was 68.6 µM (active).
As to `O=C(O)Cc1ccc2c(c1)C(=O)c1ccccc1CO2`, the Potency result in assay [8], in assay [9], in [10] and in assay [17] was “inactive” each time.
As for `C#C[C@]1(O)CC[C@H]2[C@@H]3[C@H](C)CC4=C(CCC(=O)C4)[C@H]3CC[C@@]21C`, the Potency in assay [1] was 26.6 µM (active); in assay [13], 0.0134 µM [inconclusive] (active); in [14], 0.0038 µM (active); in assay [11], 23.7 µM (active). The Potency result (in assay [3]; in [15]; in [4]; with Aromatase (Homo sapiens); in assay [5]; in assay [6]) was “inactive” each time. Also, the Potency entry in assay [7], in [8], in assay [9] and in assay [10] was “inactive” in each case.
Turning to `Nc1nc2c(ncn2COCCO)c(=O)[nH]1`, the Potency result in assay [12], in [3], in assay [13], in assay [14], in [15] and in assay [4] was “inactive” each time. The Potency entry (with Aromatase (Homo sapiens); in [5]; in assay [6]; in [7]; in assay [8]; in [9]) was “inactive” throughout. The Potency entry in assay [10] and in assay [17] was “inactive” each time.
For `C#Cc1ccc(-c2ccccc2F)cc1`, the Potency result in assay [18], in assay [8], in assay [11], in assay [9], in [10] and in assay [17] was “inactive” each time.
As for `C#C[C@]1(OC(C)=O)CC[C@H]2[C@@H]3CCC4=C[C@@H](OC(C)=O)CC[C@@H]4[C@H]3CC[C@@]21C`, the Potency entry (in assay [3]; in assay [4]; in the assay with Aromatase (Homo sapiens); in assay [5]; in [6]; in assay [7]) was “inactive” throughout. Also, the Potency entry in [16], in assay [8], in [9], in assay [10] and in assay [17] was “inactive” in each case. Further, the Potency in [13] was 0.0085 µM [inconclusive] (active); in [14] it was 0.7 nM (active) and 4.7 nM (active); in assay [15] it was 33.5 µM (active); in [11], 26.6 µM (active).
Turning to `Nc1cc(Cl)c(O)c(Cl)c1`, in assay [2], the call was inactive. Besides, the Potency result (in [3]; in [13]; in [14]; in [15]; in assay [4]; with Aromatase (Homo sapiens)) was “inactive” in each case. Further, the Potency entry in assay [5], in [7], in [9] and in [10] was “inactive” throughout. For the same compound, the Potency in assay [6] was 61.1 µM (active).
On to `CC(C)=CCNc1ncnc2c1ncn2[C@@H]1O[C@H](CO)[C@@H](O)[C@H]1O`, for which the results for the Potency in assay [8] and in [10] were 9.44 µM (active) and 13.3 µM (active), respectively. Besides, the Potency result in [17] was “inactive”.
With `Cl[Si](Cl)(c1ccccc1)c1ccccc1`, the compound was called inactive in assay [2]. Also, the Potency result in assay [12], in assay [3], in assay [13], in [14], in assay [15] and in assay [4] was “inactive” throughout. Besides, the Potency entry (with Aromatase (Homo sapiens); in assay [5]; in [6]; in assay [7]; in [16]; in assay [8]) was “inactive” throughout. The Potency result in assay [11], in assay [9] and in [10] was “inactive” in each case.
Consider `CCCCCC(C)OC(=O)COc1ccc(Cl)c2cccnc12` (stereo not drawn), for which the call in assay [2] was inactive. For the same compound, the Potency entry in assay [13], in assay [14], in assay [15], in assay [4], in [5] and in [7] was “inactive” throughout. The Potency result in assay [16], in assay [8], in assay [11], in assay [9] and in assay [10] was “inactive” throughout.
